GDH-TPI counter – GDH-TPI coupled enzyme inhibition counter-screen; AID 588335; GDH-TPI coupled enzyme counterscreen, NADH absorbance; inhibition, % at 4.8 µM; hit rate 1.2% among 360,000; in the data active means inhibition above about 30%;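 further: 0% = DMSO wells and 100% = wells lacking the enzyme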
RecA splice inh – Mtb RecA intein splicing inhibition; cell-free RecA intein splicing, fluorescence; AID 2221; P9WHJ3; hit rate 0.75% among 290,000; inhibition, % (concentration not given with the values); in the data active means inhibition above about 30%; inconclusive means no clear call, values can overlap the other calls;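 further: 0% = vehicle wells and 100% = reference inhibitor control wells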
Mtb UGM inh – blocks M. tuberculosis UGM enzyme | inhibition, % at 10 µM | P9WIQ1 | hit rate 0.06% among 320,000 | purified UGM, fluorescence polarization probe displacement; in the data active means inhibition above about 10%, passing the limit was not always enough; inconclusive means no clear call, values can overlap the other calls
Mtb bLac sens – beta-lactam sensitization of Mtb H37Rv; M. tuberculosis H37Rv growth with meropenem, percent inhibition; inhibition, % at 25 µM; hit rate 0.27% among 330,000; AID 434955; call rule not given here;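 further: growth measured after seven days incubation then overnight dye step; 0% = bacteria only wells and 100% = bacteria with antibiotic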
Rv3671c inh – inhibitors of M. tuberculosis serine protease Rv3671c; inhibition, % at 5.96 µM; hit rate 0.048% among 320,000; AID 2606; in the data active means inhibition above about 38%;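 further: extracellular domain of Rv3671c used as enzyme; 0% = enzyme with DMSO and 100% = no enzyme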
FBA Mtb inh – Mtb fructose-bisphosphate aldolase inhibition; P9WQA3; hit rate 2.3% among 360,000; AID 588726; inhibition, % at 1 µM; purified M. tuberculosis FBA, fluorescence read-out; in the data active means inhibition above about 27%;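 further: 0% = vehicle and 100% = reference inhibitor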
Target sequence (P9WQA3 whole entry, looked up): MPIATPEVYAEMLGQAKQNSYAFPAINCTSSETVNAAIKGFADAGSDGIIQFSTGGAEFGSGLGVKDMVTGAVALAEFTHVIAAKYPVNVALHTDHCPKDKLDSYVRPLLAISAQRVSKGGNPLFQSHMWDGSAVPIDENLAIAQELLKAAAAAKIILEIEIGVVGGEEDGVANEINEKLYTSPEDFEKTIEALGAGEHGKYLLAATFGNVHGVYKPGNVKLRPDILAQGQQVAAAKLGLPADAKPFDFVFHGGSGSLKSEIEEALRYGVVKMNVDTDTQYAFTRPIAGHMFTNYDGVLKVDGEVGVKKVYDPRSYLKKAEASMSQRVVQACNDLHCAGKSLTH
* = called active by the depositor; i = inactive; u = inconclusive; x = not tested or not shown; + = active, no number. In the library only some 4% were active in any assay of this set; here they are far more common.

SMILES | GDH-TPI counter | RecA splice inh | Mtb UGM inh | Mtb bLac sens | Rv3671c inh | FBA Mtb inh
CN1C(=O)C2C(c3ccc(N(C)C)cc3)=NN(Cc3ccccc3)C2C1=O (stereo unspecified) | 44* | 2 | 1 | -5 | 8 | 2
Cc1cccc(N2CC(C(=O)OCC(=O)c3ccc(OC(=O)c4cccs4)cc3)CC2=O)c1C (stereo unspecified) | -1 | 36* | 0 | 1 | -4 | 1
COCCCNC(=O)c1c(N)n(Cc2ccco2)c2nc3ccccc3nc12 | 15 | i | 1 | 42 | -8 | 118*
CNc1cncc(-c2ccc(OC)cc2)n1 | 19 | x | x | x | x | 172*
C=CCN1C(=O)C2(c3ccccc31)C1CCCC=C1C(C#N)=C(N)C2(C#N)C#N (stereo unspecified) | 31* | 1 | -3 | 9 | -6 | -2
O=C(c1ccc(N2CCN(C(=O)c3cccc(F)c3)CC2)cc1)c1cccc(F)c1 | 31* | 4 | 2 | 95 | 1 | -1
CC(=O)c1ccc(OCCCC(=O)NCCc2ccc(C(F)(F)F)cc2)cc1 | -13 | 0 | 0 | 4 | -15 | 1
COc1ccc(/C=C/C(=O)Nc2nnc(C(C)C)s2)cc1OC | 34* | -1 | 9 | 1 | -6 | 6
CCOc1cc(/C=N/NC(=O)c2ccc(N(C)S(=O)(=O)c3ccccc3)cc2)ccc1OC | 42* | 1 | 0 | 4 | -60 | 1
COc1ccc(/C=C/C(=O)Nc2c(C(=O)O)[nH]c3ccccc23)cc1OC | 31* | 2 | 4 | 3 | 1 | 1
Cc1c(OC(C)C(=O)NCc2ccccn2)ccc2c3c(c(=O)oc12)CCC3 (stereo unspecified) | 13 | 0 | 2 | 99 | 6 | 30*
COc1cc2c(cc1OC)C(c1cccc([N+](=O)[O-])c1)N(C(=O)CCC(=O)O)CC2 (stereo unspecified) | 3 | -2 | 0 | 7 | -2 | 3
CC(NC(=O)COC(=O)c1ccc(CO)cc1)C1CC2CCC1C2 (stereo unspecified) | 4 | x | 0 | 1 | -2 | -3
Cc1c(NC(=O)[C@@H](NC(=O)c2ccc(Cl)c([N+](=O)[O-])c2)C(C)C)c(=O)n(-c2ccccc2)n1C | -4 | x | -1 | -4 | 4 | 0
Nc1nc(NCCCN2CCOCC2)nc(Nc2cccc(F)c2)c1[N+](=O)[O-] | 51* | -2 | 0 | -14 | 0 | -3
CCOC(=O)C1(Cc2cccc(OC)c2)CCCN(C(=O)c2cc(C)oc2C)C1 (stereo unspecified) | 4 | 1 | -3 | 4 | -6 | 0
COc1ccc(-c2ccc3c(c2)CN(C(=O)C(C)(C)C)Cc2cnnn2-3)cc1 | x | x | x | x | x | 140*
COc1ccccc1-n1nnnc1SCC(=O)NCC1CCCO1 (stereo unspecified) | 4 | 1 | -3 | 0 | 3 | 3
Cn1ccc2c(/C=C/c3ccc(F)cc3)cc3c(c21)C1CCC3C1 (stereo unspecified) | x | x | x | x | x | 8
O=C(CN1C(=O)S/C(=C\c2cccs2)C1=O)Nc1ccc(O)cc1C(=O)O | 44* | 4 | 2 | -1 | -4 | 11
CCOC(=O)Nc1ccc2c(COC(=O)CNS(=O)(=O)c3cccc(Br)c3)cc(=O)oc2c1 | 9 | 1 | 3 | 1 | -134 | 155*
CC12CCC(C(=O)Nc3cccc(Cl)c3Cl)([C@H](Br)C1=O)C2(C)C (stereo partly specified) | 0 | 0 | 2 | -6 | -3 | 113*
CC(=O)Nc1ccc(NC(=O)CSc2ccc(-c3ccc(-n4ccnc4)cc3)nn2)cc1 | 6 | -2 | 1 | 3 | 1 | 1
CCOc1cc(/C=C2\C(=N)N3N=C(S(=O)(=O)CC)SC3=NC2=O)ccc1OC(=O)c1ccco1 | 8 | 31* | -6 | 4 | -2 | -1
CN1C(=O)N(C)C(=O)C2(Cc3cc(N)ccc3N3CCN(c4ccccc4F)CC32)C1=O (stereo unspecified) | x | 10 | -2 | 3 | 14 | x
SMILES | GDH-TPI counter | RecA splice inh | Mtb UGM inh | Mtb bLac sens | Rv3671c inh | FBA Mtb inh
C=CCn1c(O)c(C=NCCN2CCOCC2)c(=O)[nH]c1=S | 48* | -1 | 1 | 2 | 1 | -3
CCCSc1ccc([C@@H]2[C@@H]3C(=O)N(C)C(=O)[C@@H]3[C@]3(C(=O)OC)CCCN23)cc1OC | 4 | x | 2 | -8 | -5 | 6
CC(=O)c1sc2nc(-c3cccs3)ccc2c1N | 19 | -29 | -1 | 9 | -28 | 17
CC(Sc1nnc(COc2ccc(Cl)cc2)o1)C(=O)Nc1ccc(N2CCOCC2)cc1 (stereo unspecified) | 0 | x | x | x | x | 6
O=C(Nc1cccc(C(F)(F)F)c1)c1csc([C@@H]2O[C@H](CO)[C@H](O)[C@H](O)[C@H]2O)n1 | 6 | x | x | x | x | 0
CC(=O)Oc1ccc2cc(-c3cccnc3)c(=O)oc2c1 | 16 | x | x | x | x | +
Cc1nc(N/N=C/c2ccc(O)cc2O)cc(N2CCOCC2)n1 | 64* | 6 | -2 | 6 | 4 | -1
CCCN1CCN(C(=O)C2CCN(S(=O)(=O)c3c(C)noc3/C=C/c3ccc(C)cc3)CC2)CC1 | 32* | 0 | 1 | 38 | -1 | -2
COc1cc(/C=N/NC(=O)c2cc[n+]([O-])cc2)cc(OC)c1OC | 39* | 2 | 2 | -8 | 0 | -3
Cn1c(=O)c2c(C(=O)O)cc(-c3ccccc3)nc2n(Cc2ccccc2)c1=O | -5 | -10 | -1 | 12 | -2 | -2
NC(=O)COc1ccc(NS(=O)(=O)Cc2ccccc2)cc1 | 3 | -1 | 0 | -16 | 1 | 1
Cc1cccc(C2=NN(c3ccc(Br)cc3)[C@@H](C(=O)N3CCOC3=O)[C@@H]2c2ccccc2)c1 | 17 | x | x | x | x | 28*
CCn1c(C(=O)O)c(CC(=O)Nc2ccc(Br)cc2C)c2ccccc21 | -2 | -5 | 0 | -4 | -9 | 2
C=CC[C@@H](CC(=O)N[C@H](CO)Cc1ccccc1)C(=O)N[C@@H](COC(=O)[C@@H](CC=C)CC(=O)OC(C)(C)C)Cc1ccccc1 | 0 | x | 1 | -7 | 0 | 2
CCCCCCn1c(=O)n2n(c1=O)C[C@]1(OC(=O)NCC3CCCCC3)CN(S(=O)(=O)c3ccc(C)cc3)C[C@]1(O)C2 | 5 | x | x | x | x | -1
COc1ccc(C(=O)NCCc2cn3ccc(C)cc3n2)cc1 | 6 | -5 | -2 | 23 | -1 | 6
O=c1c(Cl)c(NCCCO)cnn1-c1nc2ccccc2[nH]1 | 23 | 44* | -3 | 85 | -2 | 4
COCCCn1c(C(=O)N2CCOCC2)cc2c(=O)n3ccccc3nc21 | 13 | -95 | 0 | -3 | 5 | +
O=S(=O)(Nc1ccccc1N1CCOCC1)c1ccc(Cl)cc1 | 6 | x | -1 | 3 | -4 | 1
CCOC(=O)/C=c1/s/c(=C/c2ccccc2OC)c(=O)n1CC(=O)N1CCOCC1 | 25 | x | x | x | x | -1

Assay outcomes from PubChem.
